Measured values: PubChem BioAssay (NCATS)
Values joined by “and” are separate entries in the source; they are usually repeats but may differ in a detail not shown here. Equal values may be shown once. Results filed as inconclusive are left out. Entries that show only a call come without a potency. Active and inactive are the calls of the source. Calls come from the whole dose curve.

target: Retinoic acid receptor RXR-alpha (Homo sapiens) (UniProt P19793); assay: qHTS assay for small molecule agonists of retinoid X receptor alpha signaling (AID 588544); conditions: HEK293T RXRa-UAS-bla, beta-lactamase reporter, 18 h; series mostly up to 76.7 µM
Sequence (P19793 whole entry, looked up): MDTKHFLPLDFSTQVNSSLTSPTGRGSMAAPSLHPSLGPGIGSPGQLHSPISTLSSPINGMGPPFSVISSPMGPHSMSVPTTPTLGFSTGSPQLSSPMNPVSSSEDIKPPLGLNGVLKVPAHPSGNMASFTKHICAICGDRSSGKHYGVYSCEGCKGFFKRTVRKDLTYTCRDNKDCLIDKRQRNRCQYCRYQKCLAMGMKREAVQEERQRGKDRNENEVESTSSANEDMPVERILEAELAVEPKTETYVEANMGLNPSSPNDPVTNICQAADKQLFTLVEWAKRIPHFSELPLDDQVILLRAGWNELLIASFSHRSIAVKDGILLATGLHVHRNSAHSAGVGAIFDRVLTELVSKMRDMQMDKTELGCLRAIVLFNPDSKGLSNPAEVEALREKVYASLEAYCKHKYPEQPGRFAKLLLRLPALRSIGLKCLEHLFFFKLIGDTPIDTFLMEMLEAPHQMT
Description: NIH Chemical Genomics Center [NCGC] U.S. Environmental Protection Agency [EPA] National Institutes of Environmental Health Sciences [NIEHS] National Toxicology Program [NTP] NCGC Assay Overview The Retinoid X receptor (RXR), a nuclear hormone receptor is expressed in liver, spleen, placenta, epidermis, central nervous system. These receptors are able to form homo and heterodimers with other nuclear receptors and due to this heterodimerizing ability, RXR functions as master regulators producing diverse physiological effects. Three subtypes of RXR exist; alpha, beta and gamma. Retinoid X receptor alpha (RXR-alpha) has potential roles in metabolic signaling pathways, skin alopecia, dermal cysts, cardiac development, insulin sensitization etc. Therefore screening environmental chemicals on RXR-alpha signaling can be used for the studies focused on such therapeutic applications.
NCGC Assay Protocol Summary Using a beta-lactamase reporter-gene under control of Retinoid X receptor--alpha (RXR-alpha) response element, a cell-based assay [GeneBLAzer (RXR-alpha -UAS-bla assay developed by Invitrogen] was used to measure RXR-alpha ligands signaling. GeneBLAzer RXR-alpha -UAS-bla HEK293T cells were used with assay medium containing 2% charcoal-stripped FBS. The assay was performed in clear bottom black Greiner 1536-well plates. 9-cis-retinoic acid was used in the screen as the positive control. Library compounds were measured for their ability to stimulate the reporter gene activity. Compounds were screened in a titration series in 1536-well format. The fluorescence intensity (405 nm excitation, 460/530 nm emission) was measured using an EnVision plate reader. Data was normalized relative to 9-cis-retinoic acid control (500 nM, 100%), and DMSO only wells (basal, 0%). Concentration-response titration points for each compound were fitted to the Hill equation yielding concentrations of half-maximal stimulation (EC50) and maximal response (efficacy) values. qHTS protocol for RXR-alpha beta-lactamase assay in agonist mode [Step] [Parameter] [Value] [Description] 1. Reagent; 6 uL; 2500 cells/well 2. Incubation; 37 C for 4 hrs 3. Compounds; 23 nL; 0.59 nM to 92 uM 4. Controls (9-cis-retinoic acid); 23 nL, - One column with dose response, start 38 uM, 1:3 dilutions in duplicates - Final concentrations of 500 nM and 50 nM in two columns 5. Incubation; 37 C for 18 hrs 6. Detection reagent; 1 uL of CCF4-dye 7. Incubation; RT for 2 hrs 8. Detection; Fluorescence; Envision plate reader

SMILES	Potency
c1ccc2c(c1)Nc1ccccc1S2	inactive
CCOP(=S)(OCC)Oc1cc(C)nc(C(C)C)n1	inactive
CC(C)(C)CC(C)(C)c1ccc(O)cc1	inactive
C[C@]12CCC(=O)C(O)=C1CC[C@@H]1[C@@H]2CC[C@]2(C)C(=O)CC[C@@H]12	inactive
CCn1cc(C(=O)O)c(=O)c2ccc(C)nc21	inactive
CNCC(O)c1ccc(O)cc1 (stereo not given)	inactive
Nc1ccncc1	inactive
NCC(O)c1ccc(O)cc1 (stereo not given)	inactive
Oc1ccc(Cl)cc1Cc1ccccc1	35.5 µM (active) and 39.8 µM (active)
CCCC(C)(COC(N)=O)COC(=O)NC(C)C (stereo not given)	inactive
